Test results: PubChem BioAssay (NCI)
Compounds without any hit were thinned out: in the full panel of roughly 83,000, 20% have a hit.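 Each cell line was grown in a 96-well plate and treated with one concentration of compound for 48 hours. Values below 10 were considered active.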 A number with no mark means an inactive call. Active and inactive are the calls of the source.

System: NCI-H522 lung
Assay: NCI-60 one-dose screen, 48 h (100 = growth as untreated, 0 = no growth, -100 = all killed)
Conditions: 10 µM unless noted

SMILES	growth
CCN1C(=O)N(CC)C2C1NN=c1s/c(=C\c3ccc(F)cc3)c(=O)n12 (stereo unspecified)	-5.22% (active)
CC(C)c1nc(N(C)S(C)(=O)=O)nc(-c2ccc(F)cc2)c1/C=C/C(=O)C[C@@H](O)CC(=O)O	71.4%
C=C(C)[C@@H]1CC[C@]2(COCCCNCCCN)CC[C@]3(C)[C@H](CC[C@@H]4[C@@]5(C)CC[C@H](OCCCN)C(C)(C)[C@@H]5CC[C@]43C)[C@@H]12	-69.6% (active)
C=C(C)[C@@H]1CC[C@]2(COC(=O)c3cccnc3)CC[C@]3(C)[C@H](CC[C@@H]4[C@@]5(C)CCCN(C(=O)c6cccnc6)C(C)(C)[C@@H]5CC[C@]43C)[C@@H]12	34.3%
COc1cccc(C2C(C#N)=C(N)Oc3c2ccc2ccccc32)c1 (stereo unspecified)	7.11% (active)
C#Cc1cccc(Nc2ncnc3ccc(-c4cnc(Cl)c(NS(C)(=O)=O)c4)cc23)c1	-22.8% (active)
CCN1C(=O)N(CC)C2C1NN=c1s/c(=C3\C(=O)N(C)c4ccccc43)c(=O)n12 (stereo unspecified)	21.7%
O=C(Nc1ncc(Cc2ccccc2)s1)c1ccc2c(c1)OCCO2	-3.58% (active)
COc1cc(/C=C/c2cc(/C=C/c3ccc(O)c(OC)c3)n(C(=O)Nc3ccc(C)cc3C)n2)ccc1O	6.31% (active)
CC(C)(C)CC(C)(C)Nc1c(-c2c(O)c3ccccc3oc2=O)nc2sccn12	83%
COc1ccc(Cn2cc3c(c2)-c2oncc2CC3)cc1	71%
